This note sets out measurements from PubChem BioAssay (EPA / NIEHS).

By AC50 is commonly meant the concentration giving half of the maximal activity seen.

More than one record can exist for a structure, and the calls need not agree. Active and inactive are the calls of the source. Rule for the calls: active = hit-call score of the fitted dose curve at least 0.9, where 1 is the maximum; inactive = score below 0.9.

The test is described as follows: CCTE_Shafer_MEA_dev_spike_duration_mean: CCTE's Neural Network Formation Assay for Mean Spike Duration, Shafer Lab (AID 2284051).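 For AC50: potency for a decrease in mean network spike duration versus DMSO.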 The procedure: CCTE_Shafer_MEA_dev assay is conducted using Axion Biosystems 48 well microelectrode array (MEA) plates and Maestro recording system. Each well of the MEA plate contains a grid of 16 microelectrodes embedded in the culture surface. Electrically active cells, such as neurons, can be cultured over the electrodes, and electrical activity in these cells can be recorded extracellularly. The spontaneous firing of neurons is captured from each electrode on a microsecond timescale providing both temporally and spatially precise data. […] The CCTE_Shafer_MEA_dev assay uses primary cultures of rat cortical neurons. Recordings are made on days post-plating 5, 7, 9 and 12. As these cultures mature over time, neural networks develop functional activity and form cohesive networks in which electrical activity can be highly coordinated. CCTE_Shafer_MEA_dev_spike_duration_mean is 1 of 19 assay components of the CCTE_Shafer_MEA_dev assay. It measures the average duration of network spikes (temporally-clustered groups of action potential firing across multiple electrodes) during a recording in a microelectrode array (MEA) using Axion Biosystems Maestro 768 channel amplifier with the AxIS adaptive spike detector. To collapse across multiple recordings made on days post-plating 5, 7, 9 and 12, the trapezoidal area-under-the-curve of the component is calculated.Data from the assay component CCTE_Shafer_MEA_dev_spike_duration_mean was analyzed into 1 assay endpoint. This assay endpoint, CCTE_Shafer_MEA_dev_spike_duration_mean, was analyzed in the negative analysis fitting direction relative to DMSO as the negative control and baseline of activity. Using a type of functional reporter, gain or loss-of-signal activity can be used to understand electrical activity.
On the day prior to culture, each well was coated thoroughly with 150 uL of 0.05% polyethyleneimine (PEI, Sigma Cat P3143) in 50 mM HEPES (Sigma Cat H7523) at a pH of 8. The plate was incubated at 37C for one hour. PEI was rinsed out with 500 uL of sterile water three times. Plates were stored at 4C until the day of culture. This culture was plated at a seeding density of 1.5 x 10^5 cells/well on a 48-well MEA plate, prepared as described above. Cells were administered via a 25 uL media/laminin ([…]; Sigma Cat L2020-1MG) drop directly onto the microelectrode array, as adding the cells with the laminin results in better attachment than pre-coating with laminin. After 2 hours, an additional 475 uL of cortical media was added and the cells returned to the incubator. Exposure starts at day 0 of plating and is continued over twelve days of network development until the experiment is terminated. Cells are fed with fresh medium on DIV 5 and 9, following the recordings on those days. The entire volume of media in the well is exchanged and any vehicle or compound treatment is renewed. Complete details are found in OP-NHEERL/ISTD/SBB/TJS/2015-03-r0 (available on request, email shafer.tim@epa.gov). Measurement of the electrical activity is non-invasive, and recordings can be made from the same plate over multiple different days of the culture. In cortical neurons, this allows for the measurement of extracellular action potentials over the period during which networks form in the MEA plate.
Take `CC1(C)S[C@@H]2[C@H](NC(=O)COc3ccccc3)C(=O)N2[C@H]1C(=O)O`: the call was inactive.

`CN(C)c1ccc(C(=N)c2ccc(N(C)C)cc2)cc1`: the AC50 was 2.42 µM (active). In the case of `CC=CC(F)(F)C(F)(F)C(F)(F)F`, the compound was classed as inactive. As for `N[C@H]1C(O)O[C@H](CO)[C@H](O)[C@@H]1O` (stereo not given in full), the concentration at half-maximal activity (AC50) was 25.3 µM (active). For the compound `Nc1ncn([C@@H]2O[C@H](CO)[C@@H](O)[C@H]2O)c(=O)n1`, the result was inactive and the half-maximal activity concentration (AC50) was 4.17 µM (active).

As to `CCOC(F)(F)C(F)(F)C(F)(F)C(F)(F)F`, the compound was classed as inactive. Turning to `FC(F)=C(F)OC(F)(F)C(F)(F)C(F)(F)F`, the result was inactive. On the same count and under the same terms, next, `c1ccc2c(c1)ccc1cc3c(ccc4ccccc43)cc12`: “inactive”; `COC(F)(F)C(F)(C(F)(F)F)C(F)(F)F`: “inactive”.
